Results as given in article PMC4336329 (PLoS ONE, 2015).
Among all 310,000 compounds or so, about 14,000 (4.5%) showed an effect of 50% or more. The effect is printed as a negative number. For the sample, strong results were picked, then their nearest neighbours and some compounds at random.
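Note: peak tail current of the secondary pulse compared with the same well before compound.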

The molecules below were run against human ether-à-go-go-related gene (hERG) potassium channel (human, UniProt Q12809) (assay: primary screen, population patch clamp on CHO cells stably expressing hERG; higher = less effect of the substance).
Chain of human ether-à-go-go-related gene (hERG) potassium channel (Q12809 whole entry, looked up): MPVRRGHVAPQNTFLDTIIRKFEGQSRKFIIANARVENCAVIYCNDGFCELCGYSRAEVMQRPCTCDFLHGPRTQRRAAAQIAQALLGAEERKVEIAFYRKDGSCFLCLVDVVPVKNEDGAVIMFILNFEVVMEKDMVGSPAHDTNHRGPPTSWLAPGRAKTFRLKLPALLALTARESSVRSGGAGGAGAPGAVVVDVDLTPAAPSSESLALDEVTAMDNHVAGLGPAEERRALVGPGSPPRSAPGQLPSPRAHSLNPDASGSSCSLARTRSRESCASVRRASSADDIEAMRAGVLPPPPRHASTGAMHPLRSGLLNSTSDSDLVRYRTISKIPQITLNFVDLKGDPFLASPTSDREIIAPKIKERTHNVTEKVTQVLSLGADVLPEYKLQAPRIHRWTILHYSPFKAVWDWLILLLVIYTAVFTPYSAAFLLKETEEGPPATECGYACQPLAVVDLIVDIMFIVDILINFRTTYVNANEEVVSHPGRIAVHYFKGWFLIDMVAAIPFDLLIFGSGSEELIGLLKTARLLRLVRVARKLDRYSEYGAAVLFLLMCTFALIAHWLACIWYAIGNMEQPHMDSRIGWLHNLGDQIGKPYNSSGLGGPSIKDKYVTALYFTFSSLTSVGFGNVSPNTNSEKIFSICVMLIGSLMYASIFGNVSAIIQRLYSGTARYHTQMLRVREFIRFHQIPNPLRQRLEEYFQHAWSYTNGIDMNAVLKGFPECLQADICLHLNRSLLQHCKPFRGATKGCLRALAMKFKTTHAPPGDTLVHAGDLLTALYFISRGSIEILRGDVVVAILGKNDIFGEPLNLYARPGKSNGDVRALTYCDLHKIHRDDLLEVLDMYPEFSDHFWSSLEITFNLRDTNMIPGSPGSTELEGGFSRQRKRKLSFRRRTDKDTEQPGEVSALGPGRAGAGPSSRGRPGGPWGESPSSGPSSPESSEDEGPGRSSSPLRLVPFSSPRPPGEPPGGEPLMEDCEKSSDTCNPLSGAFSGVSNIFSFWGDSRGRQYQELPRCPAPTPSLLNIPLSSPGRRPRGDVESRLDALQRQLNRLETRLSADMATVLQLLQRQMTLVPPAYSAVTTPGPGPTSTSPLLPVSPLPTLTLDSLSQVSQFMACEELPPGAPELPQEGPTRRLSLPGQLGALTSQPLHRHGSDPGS
In the case of `COc1ccc(CCNC(=O)CSc2ccc3nnc(CCNC(=O)c4ccccc4)n3n2)cc1OC`, the “hERG current change (%, negative = inhibition) at 10uM” value is reported as 6.1%.
In the case of `CN(C)/C=C/C(=O)c1ccc2noc(-c3cccc(F)c3)c2c1`, the “hERG current change (%, negative = inhibition) at 10uM” value is reported as -50.2%.
`COCCNC(C(=O)Nc1cc(Cl)cc(Cl)c1)c1ccccc1` (stereo not shown) was tested, and the “hERG current change (%, negative = inhibition) at 10uM” value was -16.4%.
With `Cc1ccc(CCNC(=O)C2CCC(=O)N(Cc3cccc(F)c3)C2)cc1` (stereo not shown) the “hERG current change (%, negative = inhibition) at 10uM” value was -4.64%.
With `CC(Oc1ncnc2ccccc12)C(=O)Nc1cccc(S(=O)(=O)N2CCOCC2)c1` (stereo not shown) the “hERG current change (%, negative = inhibition) at 10uM” value was -11.3%.
With `CCOc1ccc2oc(C(=O)NCc3ccccc3CN3CCCC3)c(C)c2c1` the “hERG current change (%, negative = inhibition) at 10uM” value was -66.2%.
With `CCc1ccc(OCC(=O)NNC(=O)c2c(CC)noc2C)cc1` the “hERG current change (%, negative = inhibition) at 10uM” value was 10.8%.
For `C/C(=N\NC(=S)Nc1cccc(C)c1)c1ccco1`, the “hERG current change (%, negative = inhibition) at 10uM” value was -6.35%.
For `CCN1CCN(CC(=O)c2ccc(C)cc2)CC1`, the “hERG current change (%, negative = inhibition) at 10uM” value was 8.76%.
In the case of `Cc1ccc(S(=O)(=O)NNC(=O)c2csnn2)cc1`, the “hERG current change (%, negative = inhibition) at 10uM” value is reported as 1.7%.
With `CC(CCc1ccccc1)NCC#N.Cl` (stereo not shown) the “hERG current change (%, negative = inhibition) at 10uM” value was 18.9%.
`C#CCOc1ccc(/C=C2/C(=O)ON=C2C)cc1Cl` was tested, and the “hERG current change (%, negative = inhibition) at 10uM” value was 10.9%.
For `O=C(C[n+]1ccccc1)Nc1nc2ccccc2s1.[Cl-]`, the “hERG current change (%, negative = inhibition) at 10uM” value was 0.223%.
With `O=C(NCc1ccc(Cl)cc1)C(=O)NCC1OCCN1C(=O)c1cccs1` (stereo not shown) the “hERG current change (%, negative = inhibition) at 10uM” value was -7.77%.
With `CCN(CC)CCCNC(=O)COc1ccc2oc3c(c2c1)CCCC3.Cl` the “hERG current change (%, negative = inhibition) at 10uM” value was -45.7%.
With `O=C1CCCCCN1Sc1ccccc1` the “hERG current change (%, negative = inhibition) at 10uM” value was 12%.
For `CCCCCn1c(SC(C)C(C)=O)nc2c1c(=O)[nH]c(=O)n2C` (stereo not shown), the “hERG current change (%, negative = inhibition) at 10uM” value was -92.5%.
In the case of `c1ccc(CN2CCN(c3nc4ccccc4c4ccccc34)CC2)cc1`, the “hERG current change (%, negative = inhibition) at 10uM” value is reported as -3.19%.
`CCC1Oc2ccc(C)cc2N(CC(=O)NCCCN2CCN(Cc3ccccc3)CC2)C1=O` (stereo not shown) was tested, and the “hERG current change (%, negative = inhibition) at 10uM” value was -53.9%.
In the case of `CCOC(=O)c1[nH]c2ccccc2c1NC(=O)C1CCCC1`, the “hERG current change (%, negative = inhibition) at 10uM” value is reported as 3.28%.
For `O=C1N(Cc2cccc(Cl)c2)C[C@@H]2C[C@@H](c3ccc4nonc4c3)N3CCC[C@@]123`, the “hERG current change (%, negative = inhibition) at 10uM” value was -55.1%.
`CCCn1c(N)c(Sc2ccc(C)cc2)c(=O)n(CCC)c1=O` was tested, and the “hERG current change (%, negative = inhibition) at 10uM” value was -14.3%.
With `Cc1ccccc1NC(=O)C1C2CCCCC21` (stereo not shown) the “hERG current change (%, negative = inhibition) at 10uM” value was 6.99%.
With `O=C(Nc1ccccc1N1CCCCC1)c1cccc([N+](=O)[O-])c1` the “hERG current change (%, negative = inhibition) at 10uM” value was 9.03%.
`O=C(CN1CCC(O)(c2ccc3c(c2)OCO3)CC1)NC1CCCCC1` was tested, and the “hERG current change (%, negative = inhibition) at 10uM” value was 3.07%.
With `O=c1[nH]c(CN2CCN(c3ccc(F)cc3)CC2)nc2ccccc12` the “hERG current change (%, negative = inhibition) at 10uM” value was -15.1%.
`COc1ccccc1OCCNC(=O)c1cc(F)c(F)cc1Cl` was tested, and the “hERG current change (%, negative = inhibition) at 10uM” value was -2.68%.
With `O=C(O)CC(CC(=O)Nc1ccc(-c2ccccc2)cc1)c1ccccc1` (stereo not shown) the “hERG current change (%, negative = inhibition) at 10uM” value was 9.93%.
For `COCCCNCCC(CCC(C)C)c1ccc2c(c1)OCO2.Cl` (stereo not shown), the “hERG current change (%, negative = inhibition) at 10uM” value was -80.2%.
`O=C(c1ccncc1)c1ccc(N2CCN(C3CC(=O)N(Cc4cccs4)C3=O)CC2)cc1` (stereo not shown) was tested, and the “hERG current change (%, negative = inhibition) at 10uM” value was -79.3%.
With `Oc1ccc(Br)cc1/C=N/n1c(COc2ccccc2)n[nH]c1=S` the “hERG current change (%, negative = inhibition) at 10uM” value was 16.5%.
For `COc1ccc2nc(C)cc(N/N=C/c3cccc(OC)c3O)c2c1`, the “hERG current change (%, negative = inhibition) at 10uM” value was -13%.
With `CC(=O)CCS(=O)(=O)c1ccc(C)c(C)c1` the “hERG current change (%, negative = inhibition) at 10uM” value was 1.19%.
In the case of `O=C(CSc1nc(-c2ccccc2)cc(=O)[nH]1)Nc1ccccc1`, the “hERG current change (%, negative = inhibition) at 10uM” value is reported as 18%.
`CN(CCc1ccccn1)C(=S)Nc1ccc(Cl)c(Cl)c1` was tested, and the “hERG current change (%, negative = inhibition) at 10uM” value was -3.59%.
In the case of `N#CCCn1cc(C(=O)Nc2ccc(C(=O)O)cc2)c(-c2cccs2)n1`, the “hERG current change (%, negative = inhibition) at 10uM” value is reported as 21%.
With `COC(=O)CCc1nc2c(C#N)c(-c3ccc(Cl)cc3)ccn2n1` the “hERG current change (%, negative = inhibition) at 10uM” value was -2.07%.
For `COc1ccc(OC2CCN(S(=O)(=O)c3ccc(C(C)=O)cc3)CC2)cc1`, the “hERG current change (%, negative = inhibition) at 10uM” value was -19.7%.
With `Cc1cc(-c2ccccc2)nc(N/N=C/c2ccco2)n1` the “hERG current change (%, negative = inhibition) at 10uM” value was -0.804%.
`O=C(/C=C/c1ccc(F)cc1)Nc1ccc(S(=O)(=O)N2CCOCC2)cc1` was tested, and the “hERG current change (%, negative = inhibition) at 10uM” value was 9%.
For `COC(=O)c1cccc(NC(=O)c2ccc(OC)c(Cl)c2)c1`, the “hERG current change (%, negative = inhibition) at 10uM” value was -65.3%.
With `O=C(CN1CCN(C(=O)c2c(F)cccc2F)CC1)Nc1ccccc1C(F)(F)F` the “hERG current change (%, negative = inhibition) at 10uM” value was -20.9%.
`COc1ccc(-c2cc(=Nc3ccc(C)cc3)c3ccccc3o2)cc1` was tested, and the “hERG current change (%, negative = inhibition) at 10uM” value was 5.87%.
For `CCN1C(=O)NC(=O)/C(=C\c2ccc(N3CCOCC3)cc2OC)C1=O`, the “hERG current change (%, negative = inhibition) at 10uM” value was 13.7%.
With `O=C(COC(=O)c1ccc([N+](=O)[O-])o1)Nc1cccc(S(=O)(=O)N2CCOCC2)c1` the “hERG current change (%, negative = inhibition) at 10uM” value was -19.4%.
In the case of `Cc1ccc(OCCNCc2ccccc2)c(C)c1.O=C(O)C(=O)O`, the “hERG current change (%, negative = inhibition) at 10uM” value is reported as -6.1%.
For `CNc1ccc(NC(C)=O)cc1[N+](=O)[O-]`, the “hERG current change (%, negative = inhibition) at 10uM” value was 1.68%.
In the case of `CCOC(=O)c1cc(-c2cccnc2)nn1-c1ccccc1`, the “hERG current change (%, negative = inhibition) at 10uM” value is reported as 9.52%.
For `COc1ccccc1Nc1nc(N)nc(CN2CCC(C)CC2)n1`, the “hERG current change (%, negative = inhibition) at 10uM” value was -67.5%.
In the case of `CCOc1ccccc1-c1nc(-c2ccncc2)no1`, the “hERG current change (%, negative = inhibition) at 10uM” value is reported as -15.8%.
In the case of `COc1ccc2cc(C(=O)C3CCCN(C(=O)c4sc(C)nc4C)C3)ccc2c1` (stereo not shown), the “hERG current change (%, negative = inhibition) at 10uM” value is reported as -22.8%.
In the case of `COC(=O)c1c(NC(=O)CSc2nnc(-c3cccnc3)n2Cc2ccco2)sc(C)c1C`, the “hERG current change (%, negative = inhibition) at 10uM” value is reported as -59.3%.
`CCN(CC(=O)NCc1ccc(F)cc1)CC(=O)Nc1ccc(S(=O)(=O)N2CCCC2)cc1` was tested, and the “hERG current change (%, negative = inhibition) at 10uM” value was -22.8%.
`CCOC(=O)c1c(C)oc2ccc(OC(=O)N3CCOCC3)cc12` was tested, and the “hERG current change (%, negative = inhibition) at 10uM” value was -16.1%.
With `COc1ccc(-c2ccnc3c(C#N)cnn23)cc1` the “hERG current change (%, negative = inhibition) at 10uM” value was 6.06%.
